Reference: PubChem BioAssay AID1159580 (chemical genetic matrix, 2015)
The whole screen tested about 5,500 compounds, of which about 2,000 (36%) were called active. Inconclusive results (about 18%) are left out. Cut-off read from the data, not from the text of the source: active = normalized growth mostly below about 0.91 (no sharp cut-off); inconclusive = no clear call, values can overlap the other calls; inactive = mostly above about 0.92. Some of the results follow.

Assay: chemical genetic growth profiling, strain panel (AID 1159580);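 note: tested at 20 µM; growth read once vehicle control cultures reached saturation at 30 °C; 1 = growth at the plate median or of vehicle wells; lower values mean less growth of the strain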
Conditions: S. cerevisiae deletion strains, growth OD
[1] = locus YAL040C, strain CLN3, stronger effect = lower value
[2] = locus YCL061C, strain MRC1 (second series), stronger effect = lower value
[3] = locus YDR363W, strain ESC2, stronger effect = lower value
[4] = locus YER002W, strain NOP16, stronger effect = lower value
[5] = locus YNL175C, strain NOP13, stronger effect = lower value
[6] = locus YNL197C, strain WHI3, stronger effect = lower value
[7] = locus YNL224C, strain SQS1, stronger effect = lower value
[8] = locus YOR083W, strain WHI5 (second series), stronger effect = lower value
[9] = locus YPL055C, strain LGE1, stronger effect = lower value

Measured: normalized growth

O=P(O)(O)C(Cl)(Cl)P(=O)(O)O
inactive: locus YAL013W, strain DEP1, stronger effect = lower value 1.01 | [1] 0.972 | [2] 0.995 | [3] 1.04 | [4] 1.01 | locus YJR075W, strain HOC1, stronger effect = lower value 1.03 | locus YMR263W, strain SAP30, stronger effect = lower value 1 | [5] 1 | [6] 0.968 | [7] 1.02 | [8] 0.973 | [9] 1.02

CC12NC(Cc3ccccc31)c1ccccc12 (stereo not given)
inactive: [1] 0.983 | [2] 0.984 | [3] 1.04 | [4] 1.01 | locus YGR078C, strain PAC10, stronger effect = lower value 0.992 | locus YNL128W, strain TEP1, stronger effect = lower value 1.06 | locus YNL153C, strain GIM3, stronger effect = lower value 0.997 | [5] 1 | [6] 1.01 | [7] 0.988 | [8] 1 | [9] 1.01

CC1(C)CC(=O)C=C(Sc2nc3ccccc3o2)C1
inactive: locus YAR019C, strain CDC15, stronger effect = lower value 0.966 | locus YBL105C, strain PKC1, stronger effect = lower value 0.968 | locus YBR135W, strain CKS1, stronger effect = lower value 0.955 | locus YBR136W, strain MEC1, stronger effect = lower value 0.965 | locus YBR160W, strain CDC28, stronger effect = lower value 0.962 | locus YDL017W, strain CDC7, stronger effect = lower value 0.974 | locus YDL028C, strain MPS1, stronger effect = lower value 0.965 | locus YDL101C, strain DUN1, stronger effect = lower value 0.958 | locus YDL108W, strain KIN28, stronger effect = lower value 0.961 | locus YDL132W, strain cdc53, stronger effect = lower value 0.947 | locus YDL214C, strain PRR2, stronger effect = lower value 0.933 | locus YDR052C, strain DBF4, stronger effect = lower value 0.984 | locus YDR054C, strain cdc34, stronger effect = lower value 0.949 | locus YDR226W, strain ADK1, stronger effect = lower value 0.967 | locus YDR477W, strain SNF1, stronger effect = lower value 0.949 | locus YER123W, strain YCK3, stronger effect = lower value 0.926 | locus YER133W, strain GLC7, stronger effect = lower value 0.979 | locus YFL009W, strain cdc4, stronger effect = lower value 0.953 | locus YFL029C, strain CAK1, stronger effect = lower value 0.965 | locus YFR003C, strain YPI1, stronger effect = lower value 0.971 | locus YFR019W, strain FAB1, stronger effect = lower value 0.941 | locus YFR028C, strain CDC14, stronger effect = lower value 0.957 | locus YGR040W, strain KSS1, stronger effect = lower value 0.945 | locus YGR052W, strain FMP48, stronger effect = lower value 0.916 | locus YGR092W, strain DBF2, stronger effect = lower value 0.739 | locus YHR030C, strain SLT2, stronger effect = lower value 0.983 | locus YHR079C, strain IRE1, stronger effect = lower value 0.955 | locus YHR082C, strain KSP1, stronger effect = lower value 0.992 | locus YHR205W, strain SCH9, stronger effect = lower value 0.861 | locus YIL147C, strain SLN1, stronger effect = lower value 0.962 | locus YJL095W, strain BCK1, stronger effect = lower value 0.837 | locus YJL128C, strain PBS2, stronger effect = lower value 0.924 | locus YJL157C, strain FAR1, stronger effect = lower value 0.951 | locus YJR016C, strain ILV3, stronger effect = lower value 0.952 | locus YJR066W, strain TOR1 (second series), stronger effect = lower value 0.875 | locus YJR066W, strain TOR1, stronger effect = lower value 0.946 | locus YKL048C, strain ELM1, stronger effect = lower value 0.961 | locus YKL067W, strain YNK1, stronger effect = lower value 0.946 | locus YKL101W, strain HSL1, stronger effect = lower value 0.925 | locus YKL193C, strain SDS22, stronger effect = lower value 0.953 | locus YKL203C, strain TOR2, stronger effect = lower value 0.99 | locus YLR133W, strain CKI1, stronger effect = lower value 0.938 | locus YLR403W, strain SFP1, stronger effect = lower value 0.901 | locus YML070W, strain DAK1, stronger effect = lower value 0.927 | locus YMR001C, strain CDC5, stronger effect = lower value 0.961 | locus YMR205C, strain PFK2 (second series), stronger effect = lower value 0.948 | locus YMR277W, strain FCP1, stronger effect = lower value 0.956 | locus YNL006W, strain LST8, stronger effect = lower value 0.974 | locus YNL020C, strain ARK1, stronger effect = lower value 0.944 | locus YNL161W, strain CBK1, stronger effect = lower value 0.967 | locus YNL183C, strain NPR1, stronger effect = lower value 0.951 | locus YNL207W, strain RIO2, stronger effect = lower value 0.948 | locus YNL222W, strain SSU72, stronger effect = lower value 0.964 | locus YNL307C, strain MCK1 (second series), stronger effect = lower value 0.873 | locus YOL078W, strain AVO1, stronger effect = lower value 0.947 | locus YOL136C, strain PFK27, stronger effect = lower value 0.907 | locus YOR061W, strain CKA2, stronger effect = lower value 0.955 | locus YOR119C, strain RIO1, stronger effect = lower value 1.01 | locus YOR231W, strain MKK1, stronger effect = lower value 0.902 | locus YOR329C, strain SCD5, stronger effect = lower value 0.97 | locus YPL031C, strain PHO85, stronger effect = lower value 0.946 | locus YPL153C, strain RAD53, stronger effect = lower value 0.949 | locus YPL204W, strain HRR25, stronger effect = lower value 0.935 | locus YPL209C, strain IPL1, stronger effect = lower value 0.965 | locus YPL256C, strain CLN2, stronger effect = lower value 0.967 | locus YPR025C, strain CCL1, stronger effect = lower value 0.968 | locus YPR106W, strain ISR1, stronger effect = lower value 0.964 | locus YPR111W, strain DBF20, stronger effect = lower value 0.939 | strain NNK1, stronger effect = lower value 0.961 | strain TSCII, stronger effect = lower value 0.956
active: locus YLR113W, strain HOG1, stronger effect = lower value 0.832
